From the supplement of paper PMC10127200
Counter-ions that a name gives are not always drawn.

How the values were obtained:
Assay in all cases: Euclidean distance of Cell Painting phenotypic profile (signed KS, 77 features) to DMSO centroid (dimensionless distance); 5 or 10 uM (library dependent); higher = stronger phenotypic change vs DMSO (phenoactivity)
Conditions in all cases: 48 h
[1] = system: 786-O
Outline: (§1)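 Phenoactivity is defined as the Euclidean distance from a compound profile to the median vehicle profile. Each profile comprised 77 Harmony features, scored as signed Kolmogorov-Smirnov statistics versus same-plate vehicle wells, then plate-position corrected, correlation-weighted and replicate-averaged at the top dose. Five cancer lines and one healthy fibroblast line were exposed to library compounds for 48 h at 10 or 5 uM (0.1% DMSO final).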

[2] = system: A549
Outline: as §1

[3] = system: DU145
Outline: as §1

[4] = system: FB
Outline: as §1

[5] = system: HEPG2
Outline: as §1

[6] = system: OVCAR4
Outline: as §1

SMILES | Euclidean distance [1] | Euclidean distance [2] | Euclidean distance [3] | Euclidean distance [4] | Euclidean distance [5] | Euclidean distance [6]
CC(C)(C)c1[nH]cnc1/C=c1\[nH]c(=O)/c(=C/c2ccccc2)[nH]c1=O [Plinabulin (NPI-2358)] | 3.18 | 3.25 | 4.17 | 2.89 | 4.1 | 2.86
O=C(OCc1ccccc1)c1ccccc1 [Benzyl benzoate] | 0.857 | 1.28 | 0.936 | 0.794 | 0.831 | 1.33
O=C(c1ccc(/C=C/c2n[nH]c3ccccc23)cc1)N1CCNCC1 | 3.16 | 3.89 | 3.66 | 3.31 | 2.78 | 3.53
CCC(=O)O[C@@H]1CC(=O)O[C@H](C)C/C=C/C=C/[C@H](O)[C@H](C)C[C@H](CC=O)[C@H](O[C@@H]2O[C@H](C)[C@@H](O[C@H]3C[C@@](C)(O)[C@@H](OC(=O)CC)[C@H](C)O3)[C@H](N(C)C)[C@H]2O)[C@H]1OC [Midecamycin] | 0.98 | 1.59 | 0.874 | 1.31 | 1.08 | 1.07
Cn1c(=O)c2[nH]cnc2n(C)c1=O [Aminophylline] | 1.11 | 1.06 | 0.75 | 0.798 | 0.585 | 0.841
CC(C)[N+](C)(CCOC(=O)C1c2ccccc2Oc2ccccc21)C(C)C [Propantheline bromide] | 0.803 | 0.839 | 0.798 | 0.725 | 0.423 | 0.718
CC(C)CCCCC(=O)N[C@@H](CCN)C(=O)N[C@H](C(=O)N[C@@H](CCN)C(=O)N[C@H]1CCNC(=O)[C@H]([C@@H](C)O)NC(=O)[C@H](CCN)NC(=O)[C@H](CCN)NC(=O)[C@H](CC(C)C)NC(=O)[C@@H](Cc2ccccc2)NC(=O)[C@H](CCN)NC1=O)[C@@H](C)O [Polymyxin B sulphate] | 1.64 | 0.815 | 1.39 | 1.53 | 0.717 | 0.928
Cn1cc(C2=C(c3cn(CCCSC(=N)N)c4ccccc34)C(=O)NC2=O)c2ccccc21 [Ro 31-8220 Mesylate] | 2.7 | 3.02 | 2.58 | 2.92 | 3.24 | 2.82
NC(=O)[C@@H]1CSSCCC(=O)N[C@@H](CCCCN=C(N)N)C(=O)NCC(=O)N[C@@H](CC(=O)O)C(=O)N[C@@H](Cc2c[nH]c3ccccc23)C(=O)N2CCC[C@H]2C(=O)N1 [Eptifibatide Acetate] | 1.66 | 1.02 | 0.993 | 1.11 | 0.664 | 1.36
CC(C)(C)c1ccc(C(O)CCCN2CCC(C(O)(c3ccccc3)c3ccccc3)CC2)cc1 (stereo not drawn) [Terfenadine] | 1.05 | 4.51 | 1.53 | 1.18 | 1.05 | 1.52
CCNC(=O)[C@@H]1CCCN1C(=O)[C@H](CCCNC(=N)N)NC(=O)[C@H](CC(C)C)NC(=O)[C@@H](CC(C)C)NC(=O)[C@H](Cc1ccc(O)cc1)NC(=O)[C@H](CO)NC(=O)[C@H](Cc1c[nH]c2ccccc12)NC(=O)[C@H](Cc1c[nH]cn1)NC(=O)[C@@H]1CCC(=O)N1 [Leuprorelin Acetate] | 1.85 | 1 | 1.17 | 0.933 | 0.582 | 0.958
C=CC(=O)N1CCC[C@@H](n2nc(-c3ccc(Oc4ccccc4)cc3)c3c(N)ncnc32)C1 | 1.76 | 2.16 | 2.61 | 2.35 | 1.42 | 2.38
C=CCc1ccc(O)c(OC)c1 [Eugenol] | 0.982 | 1.21 | 0.897 | 0.958 | 0.497 | 1.51
